From PubChem
The sample as a whole holds a higher share of hits than the screen did.
RE007 growth inh: less growth of the S. pombe RE007 Vpr strain; S. pombe RE007 Vpr strain, BacTiter-Glo ATP luminescence, 24 h; Potency, µM (series often up to 92.2 µM), actives largely listed as inhibitors; 0.21% of 360,000 active; AID 651644; active = well fitted falling curve with a large enough effect; inconclusive = small, poorly fitted or top-dose-only effect; inactive = no such curve, though single readings can be large or run the other way; also: nearly all actives have a fitted effect of over 50% in size
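Fission yeast RE007 carrying one integrated HIV-1 vpr copy, seeded at OD 0.01 in PMG+AL medium with 23 nL pinned compound. Grown 24 h at 30 degrees; viability read by BacTiter-Glo luminescence after 5 min.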
CHX counter: affects cycloheximide protein synthesis inhibition readout, counter-screen | 12% of 300,000 active | cell reporter, cycloheximide protein synthesis inhibition counterscreen | max response, %; in the data active = max response mostly above about 13%, no sharp cut-off; inactive = mostly below about 14%; also: read at 38.3 µM for the half of the compounds with a filed dose
Giardia FBPA inh: blocks Giardia fructose-bisphosphate aldolase activity | A8B2U2 | Potency, µM (doses to about 59.6 µM), usual class: inhibitors | 0.71% of 290,000 active | AID 2451 | purified Giardia FBPA; also: nearly all actives have a fitted effect of over 55% in size
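Giardia FBPA (40 nM reagent) was preincubated 10 min at RT with compound (up to 57.5 uM final), then substrate plus GAPDH/TPI/NAD/arsenate coupling system with diaphorase/resazurin was added; resorufin fluorescence (525/598 nm) was read after 20 min.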
TbPYK inhibitor: T. brucei pyruvate kinase inhibition; Q57TT1; TbPYK enzyme, Kinase-Glo Plus ATP luminescence, 45 min; Potency, µM (titrated, usually from 76.8 µM), hits mostly inhibitors; 0.12% of 410,000 active; AID 624173; also: nearly all actives have a fitted effect of over 50% in size
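Glycolytic pyruvate kinase of T. brucei was incubated with substrate, test compound and 130 uM ADP for 45 minutes at room temperature. Luminescent Kinase-Glo Plus signal was measured after 10 minutes.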
LmPK inhibitor: inhibitors of Leishmania mexicana pyruvate kinase. Q27686. purified LmPK, Kinase-Glo ATP luminescence, 1 h. Potency, µM (series often up to 57.5 µM), usual class: inhibitors. 0.37% of 290,000 active. AID 1721
Target sequence (Q27686 whole entry, looked up): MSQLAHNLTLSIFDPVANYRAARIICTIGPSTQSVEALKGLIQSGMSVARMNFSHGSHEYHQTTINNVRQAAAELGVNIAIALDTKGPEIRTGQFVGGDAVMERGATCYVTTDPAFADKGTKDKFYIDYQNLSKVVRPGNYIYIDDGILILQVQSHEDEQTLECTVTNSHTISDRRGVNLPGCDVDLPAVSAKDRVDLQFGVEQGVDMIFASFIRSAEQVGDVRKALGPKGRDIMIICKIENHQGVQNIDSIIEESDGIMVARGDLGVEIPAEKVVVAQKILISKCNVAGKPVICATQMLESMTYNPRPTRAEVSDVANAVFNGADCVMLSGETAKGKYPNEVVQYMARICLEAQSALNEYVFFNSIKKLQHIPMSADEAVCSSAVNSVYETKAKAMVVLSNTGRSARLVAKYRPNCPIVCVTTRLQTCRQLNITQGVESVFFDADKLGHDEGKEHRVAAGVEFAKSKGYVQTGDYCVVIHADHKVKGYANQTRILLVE
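Screened at intermediate enzyme activity to detect both inhibitors and activators: LmPK at 0.1 nM, with a 0.5 nM enzyme column as activation reference. PEP 0.5 mM, ADP 0.1 mM; ATP detected by luminescence after 1 h.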
Shiga inhibitor: inhibitors of Shiga toxin in Vero cells; 9.2% of 290,000 active; inhibition, % at 38.7 µM; AID 2315; Vero cells, Shiga toxin protein synthesis inhibition reporter; in the data active = inhibition mostly above about 28%, no sharp cut-off; inactive = mostly below about 43%
Numbers stand for hits; 0 = inactive; ? = inconclusive; - = not tested or not shown. Unless noted, calls follow the shape of the dose curve; as a rule, active = well fitted curve in the direction sought with a large enough effect; inconclusive = small, poorly fitted or top-dose-only effect, or another doubt; inactive = no such curve, though single readings can be large; an effect the other way counts as inactive or inconclusive.

SMILES	RE007 growth inh	CHX counter	Giardia FBPA inh	TbPYK inhibitor	LmPK inhibitor	Shiga inhibitor
O=C(NC1=NCCS1)c1cccc(Br)c1	0	-	-	0	-	-
O=[N+]([O-])c1ccccc1OCCCN1CCOCC1	0	9.3	0	0	0	0
CCOc1ccc(CNC(=O)CCCn2nc(C)c3sc4ccccc4c3c2=O)cc1	-	-	-	0	-	-
COc1cccc(Cn2c(=O)c(C)nc3cnc(N(C)C)nc32)c1	-	-	0	-	-	-
Cc1ccc(-n2nc(C(=O)Nc3ccc(Br)cc3C)c(=O)n(C)c2=O)cc1	-	-	-	0	-	-
CC(=O)c1c(C)nc(-c2ccccc2)nc1N	0	29	?	0	0	58
COc1cc(-c2nc(-c3ccc4c(c3)-c3ccccc3S4(=O)=O)c(-c3ccccc3)[nH]2)cc(OC)c1O	0	21.6	0	0	0	0
N#Cc1c(-c2ccco2)cc(-c2ccccn2)nc1N	0	33	0	0	0	0
COc1cc(OC)cc(-c2oc3cccnc3c2C#CCCO)c1	0	0	0	0	0	0
O=C1CC(N2CCCCCC2)C(=O)N1c1ccc(F)cc1 (stereo not given)	10µM	0	0	0	0	0
O=C(O)c1cc(N/N=C/c2ccncc2)ccc1Cl	0	21.4	0	0	0	59.5
CCC(C(=O)Nc1cc(C(=O)Nc2cc(C)ccn2)ccc1Cl)c1ccccc1 (stereo not given)	0	19	0	0	0	0
NC(=O)Cn1c(=O)n(CCCCCC(=O)NCc2ccccc2)c(=O)c2sccc21	-	-	-	0	-	-
CCS(=O)(=O)c1ccc2c(c1)N(S(=O)(=O)c1ccc(Cl)cc1)CC(C(=O)O)O2 (stereo not given)	0	0	0	0	0	0
Cc1ccc(-n2c(Cn3nc(C(F)(F)F)cc3C)n[nH]c2=S)cc1	0	0	0	10µM	0	0
O=C(Nc1nc2ccc(F)cc2s1)C1CCCO1 (stereo not given)	0	26	-	0	0	94
CN1[C@H]2CC(OC(=O)[C@H](CO)c3ccccc3)C[C@H]1[C@H]1O[C@H]12 (stereo not given in full)	-	-	-	0	-	-
c1coc(CSc2ncnc3c2oc2ccccc23)c1	0	57	0	0	0	85
COc1cccc(C(=O)Nc2ccc(C3CC3(Cl)Cl)cc2)c1 (stereo not given)	0	28.2	0	0	?	84.7
CC(=O)Nc1cc(-c2cccc(C(=O)NCCN(C)C)c2)cn2c(-c3cccc(C(F)(F)F)c3)cnc12	0	-	-	0	-	-
CC(C)Cc1nc(N2CCN(C(=O)C(C)C)CC2)c(C#N)c2c1CCC2	0	54	0	0	0	0
CCOc1ccc(C2=Nc3ccc(Br)cc3C(c3ccc(N4CCOCC4)cc3)=NN2)cc1	0	44.1	0	0	0	56.3
C/C(=N/NC(=O)c1ccco1)c1cccc(NC(=O)c2ccc(C)s2)c1	0	55.6	0	0	0	68.2
Fc1cccc(Cl)c1Cn1nnc(-c2ccc(N3CCOCC3)cc2)n1	0	0	0	0	0	0
Cc1cccc(C(=O)NNC(=O)c2ccc3ccccc3c2)c1	0	-	-	0	-	-
SMILES	RE007 growth inh	CHX counter	Giardia FBPA inh	TbPYK inhibitor	LmPK inhibitor	Shiga inhibitor
Cc1ccc(NC2CCCN(C(=O)c3cccs3)C2)cc1C (stereo not given)	0	0	-	0	0	0
Cc1sc(N/N=C/c2cccnc2)nc1-c1ccccc1	0	25	0	0	0	48
CN(C)C(=O)COC(=O)c1ccccc1OCC(=O)Nc1ccc(SC(F)F)cc1	0	0	0	0	0	0
CCc1ccc(S(=O)(=O)/N=C2\C=C(NS(=O)(=O)c3ccccc3)C(=O)c3ccccc32)cc1	0	29.5	?	0	0	44.4
O=C(Nc1ccccc1)c1cccc(-c2nnc(-c3ccccc3)o2)c1	0	17	0	0	0	0
COc1cccc(OC)c1C(=O)Nc1cccc(C(=O)Nc2cccc(C(=O)O)c2)c1	0	0	0	0	0	0
CCOc1ccccc1Nc1sc(C(=O)c2ccc(Cl)cc2)c(N)c1C#N	-	-	-	0	-	-
CCOC(=O)Cc1csc(NC(=O)CC(C)(C)C)n1	0	31.7	0	0	0	122.1
Cc1ccccc1NC(=O)c1sc(NC(=O)C2CC2)nc1C	0	11.3	0	0	0	0
COc1cccc2sc3cc(C#CC4(O)CCCCC4)ccc3c(=O)c12	0	-	-	0	-	-
O=C(Nc1cccnc1)c1ccc2c(c1)C(=O)N(CC1CCCO1)C2=O (stereo not given)	0	0	0	0	0	0
COC(=O)C(C(=O)OC)[C@@H]1O[C@@]23COC=C[C@]2(C)[C@H]3c2ccccc21	-	-	0	-	-	-
O=C(c1ccc2c3n(nc2c1)-c1ccccc1CO3)N1CCOCC1	?	31	0	18µM	14µM	58
CCOC(=O)c1cc2sc(C)cc2n1CC(=O)Nc1ccc2c(c1)OCCO2	0	11.9	0	0	0	0
Cc1ccc(C(=O)NCCc2cccs2)cc1	0	0	0	0	?	0
Cc1ccc(/C=N/NC(=O)c2ccco2)s1	0	53	0	0	0	71
Cc1cc(C)nc(N/N=C/c2ccc(N3CCOCC3)cc2)n1	0	0	0	0	0	0
CCCc1cc(=O)[nH]c(SCC(=O)N2N=C(c3ccc(Cl)cc3)CC2c2ccco2)n1 (stereo not given)	0	0	0	0	0	0
CCOc1ccc(NC(=O)NNC(=O)C(C)Oc2ccccc2OC)cc1 (stereo not given)	0	0	0	0	0	0
COc1ccc(S(=O)(=O)n2nc(OC(=O)c3ccc(C)cc3)cc2N)cc1	0	27	0	0	0	0
C=C1c2ccccc2O[C@H](C(=O)OCC)[C@@H]1CC(C)(C)c1ccccc1	-	0	0	-	-	0
c1ccc(-c2n[nH]c3c2oc2ccccc23)cc1	-	53	0	-	-	72
O=C1CCC(C(=O)N2CCCCCC2)CN1CCc1ccc(Cl)cc1 (stereo not given)	0	0	0	0	0	0
Oc1cccc2ccc(/C=C/c3ccccc3Br)nc12	0	62	0	0	0	83
COc1ccc(/C=N/Nc2ccccn2)cc1O	0	45.8	0	0	?	69.7
SMILES	RE007 growth inh	CHX counter	Giardia FBPA inh	TbPYK inhibitor	LmPK inhibitor	Shiga inhibitor
Cc1ccc(C2CN=NC23CCc2ccccc2C3=O)cc1 (stereo not given)	?	47	0	0	0	173
COc1ccc(NC(=O)[C@@H](NC(=O)c2ccccc2F)C(C)C)cc1S(=O)(=O)N1CCOCC1	0	0	0	0	0	0
CC1S/C(=N/N=C/c2cccs2)NC1=O (stereo not given)	0	16.1	0	0	0	20.1
Cc1cc(N=NC(=O)c2ccccc2O)c2ccccc2c1O	0	40	?	0	0	126
COCC(=O)Nc1cc(C(=O)NCC(C)C)ccc1Cl	0	0	0	0	0	0
CC(c1ccccc1)C1CC(=O)N(c2cc(Cl)ccn2)C1=O (stereo not given)	0	0	0	0	0	0
COc1ccc(OCc2csc(N)n2)cc1	0	36	0	0	0	86
COc1ccc(/C=C2\N=C3CCCCCN3C2=O)cc1OC	0	0	0	0	0	0
COc1ccc(N=Nc2c(C)n[nH]c2C)cc1	0	28.6	0	0	0	119.0
O=C(CN1CCCC1)Nc1ccc2c(c1)CCC2	0	23	?	0	0	35
CNC(C)C#Cc1ccc2oc3cccc(OC)c3c(=O)c2c1 (stereo not given)	0	36	0	0	0	45
CCOC(=O)[C@]12Cc3ccc(C)cc3[C@H]1N(C1CCCCC1)C(=O)c1ccccc12	0	-	-	0	-	-
